This passage reports growth results from PubChem BioAssay (NCI).

What all share (assay): NCI-60 one-dose screen, 48 h (100 = growth as untreated, 0 = no growth, -100 = all killed)
Holding throughout (settings): 10 µM unless noted

For assay [1], the system named is SR leukemia.
For assay [2], the system named is RPMI-8226 leukemia.
In assay [3] the test system is OVCAR-8 ovarian.
Assay [4] relates to OVCAR-5 ovarian.
For assay [5], the system named is OVCAR-4 ovarian.
Assay [6] relates to SK-OV-3 ovarian.
Assay [7] deals with IGROV1 ovarian.
Assay [8] deals with OVCAR-3 ovarian.
The subject of assay [9] is HS 578T breast.
Assay [10] has as its system NCI/ADR-RES ovarian.
Assay [11] concerns T-47D breast.
In assay [12] the test system is BT-549 breast.
For assay [13], the system named is MDA-MB-435 melanoma.
Assay [14] has as its system SW-620 colon.
Assay [15] concerns MCF7 breast.
Assay [16] has as its system HCT-116 colon.
In assay [17] the test system is HCC-2998 colon.
The subject of assay [18] is KM12 colon.

Each structure is given as a SMILES string. The panel holds about 83,000 compounds, 20% with a hit somewhere; the sample as a whole holds those more often.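 Cell lines were cultured in 96-well plates, exposed to a single compound concentration, and assessed for percent growth 48 hours later.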 Unmarked numbers belong to inactive results. The source made the active and inactive calls. The calls were made as follows: active = growth percent below 10; inactive = the rest.

Turning to `NC(=NCc1ccccc1)C(N=Nc1ccccc1)C(=O)NCc1ccccc1` (centres undefined), the growth was 19.1% in assay [1]; 90.9% in assay [2]; 31.1% in [3]; 100% in [4]; 76.5% in assay [5]; 95.6% in [6]. Besides, the growth in assay [7] is 81.5%; in [8], 88.8%; in assay [9], 64%; in assay [10], 50.2%; in assay [11], 84.6%; in assay [12] it was 114%. In addition, the growth is 81.4% in assay [13]; 61.5% in assay [14]; 69.4% in assay [15]; 15.8% in assay [16]; 74.7% in [17]; 34.6% in assay [18].

Consider `O=C(O)c1ccc(-c2nn(-c3ccc(C(F)(F)F)cc3)cc2CNc2ccc(Oc3ccccc3)cc2)cc1`, for which the growth in assay [1] was 60.7%; in assay [2], 46.5%; in assay [3], 69%; in assay [4] it was 103%; in assay [5], 90.3%; in [6], 135%. For the same compound, the growth is 89% in assay [7]; 92.5% in assay [8]; 95.7% in [9]; 81.9% in [10]; 65% in assay [11]; 90.6% in assay [12]. Further, the growth is 87.5% in assay [13]; 93.9% in assay [14]; 70.3% in [15]; 60.8% in assay [16]; 115% in [17]; 59.5% in [18].

As to `CC(C)N1C(=O)/C(=C2\SC(=S)N(C(C)C)C2=O)SC1=S`, the growth in [1] is 109%; in assay [2], 92.9%; in assay [3], 96.5%; in assay [4], 88%; in assay [5], 89.6%; in assay [6] it was 113%. For the same compound, the growth in assay [7] is 94.4%; in [8], 98.4%; in assay [9], 91.4%; in assay [10] it was 95.7%; in [11] it was 82.8%; in [12], 98.7%. Further, the growth is 100% in assay [13]; 94.9% in [14]; 96.8% in assay [15]; 95% in [16]; 98.3% in assay [17]; 99.9% in assay [18].

With `Cc1cccc(NC(=O)Nc2ccc(-c3ccc4c(c3)NC(=O)/C4=C\c3ccc[nH]3)cc2)c1`, the growth in [1] is 23.6%; in assay [2], 91.4%; in assay [3] it was 105%; in [4], 96.3%; in [5] it was 73.4%; in assay [6] it was 90.5%. For the same compound, the growth in [7] is 78%; in [8] it was 103%; in assay [9], 95.7%; in [10], 93.8%; in assay [11], 39.1%; in [12], 102%. The growth was 78.8% in assay [13]; 73% in assay [14]; 15.3% in assay [15]; 72.7% in assay [16]; 99% in assay [17]; 19.4% in assay [18].

For the compound `C=C1C(=O)O[C@H]2[C@H]1CC/C(CNC(=O)/C=C/c1cccc(OC)c1)=C\CC[C@@]1(C)O[C@@H]21`, the growth is 8.06% (active) in assay [1]; 2.73% (active) in [2]; 3.77% (active) in assay [3]; 39.8% in assay [4]; 19.4% in assay [5]; 86% in [6]. The growth was 20.6% in assay [7]; -62.6% (active) in assay [8]; 73.1% in assay [9]; 82.6% in assay [10]; -4.32% (active) in assay [11]; -12.3% (active) in assay [12]. Besides, the growth in assay [13] was 16.7%; in assay [14], -61.9% (active); in assay [15] it was -7.47% (active); in [16] it was -62.2% (active); in assay [17] it was 36.5%; in assay [18] it was 80%.

On to `COc1ccccc1NC(=O)C1CC(c2ccc(F)cc2)=NO1` (centres undefined), for which the growth was 101% in assay [1]; 97.1% in assay [2]; 98.1% in assay [3]; 108% in [4]; 102% in assay [5]; 112% in assay [6]. For the same compound, the growth in assay [7] is 105%; in [8] it was 110%; in [9], 94.1%; in assay [10], 95.8%; in assay [11] it was 93.9%; in assay [12], 112%. Also, the growth was 103% in assay [13]; 102% in assay [14]; 90.8% in assay [15]; 103% in assay [16]; 90.1% in assay [17]; 101% in assay [18].

Turning to `CCC(=O)Oc1ccc(/C(=C(\C)c2ccccc2)c2ccc(OCCN3CCCCC3)cc2)cc1`, the growth in assay [1] was 20.3%; in assay [2], 62.9%; in assay [3], 81.6%; in assay [4], 90.9%; in assay [5] it was 80.6%; in assay [6], 75.5%. For the same compound, the growth was 93.8% in assay [7]; 84.3% in [8]; 72.9% in assay [9]; 74.8% in assay [10]; 34.3% in [11]; 82.6% in assay [12]. The growth was 81.4% in assay [13]; 87.1% in assay [14]; 24.2% in [15]; 60.9% in assay [16]; 65.2% in assay [17]; 65% in [18].

On to `O=C(NO)c1ccc(-n2nc(-c3ccccc3)c3ccccc32)cc1`, for which the growth in assay [1] is 22.8%; in assay [2], 32.6%; in assay [3], 32.6%; in assay [4] it was 63.8%; in assay [5], 19.2%; in [6] it was 58.7%. The growth in assay [7] is 44.9%; in assay [8] it was 1% (active); in assay [9] it was 55.5%; in assay [10] it was 22.7%; in assay [11] it was 37.3%; in assay [12] it was 67.2%. The growth in assay [13] was 84.7%; in assay [14] it was 41.2%; in assay [15], 22.4%; in assay [16] it was 7.64% (active); in assay [17], 44.1%; in assay [18], 71.8%.
